Measured values: PubChem BioAssay (EPA / NIEHS)
Records with an inconclusive call do not appear. Active and inactive are the calls of the source. How the source made its calls, unless noted: active means hit-call score of the fitted dose curve at least 0.9, where 1 is the maximum; inactive means score below 0.9.

Tests used:
[1] = read-out: E-selectin (Homo sapiens) (UniProt P16581); assay: BSK_SAg_Eselectin: BioMAP Diversity Plus: SAg Assay for Eselectin Biomarker Activity (AID 2283091); details: primary human HUVEC with PBMC; actives raise or lower the signal
Summary of the method: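 Human umbilical vein endothelial cells co-cultured with peripheral blood mononuclear cells, SAg system. E-selectin is measured by ELISA 24 h after dosing and fitted bidirectionally against DMSO. Cytotoxicity is checked by SRB staining of parallel cultures.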

[2] = read-out: Monokine induced gamma interferon (MIG), CXCL9 (gene 4283); assay: BSK_SAg_MIG: BioMAP Diversity Plus: SAg Assay for Monokine induced gamma interferon (MIG) Biomarker Activity (AID 2283092); details: primary human HUVEC with PBMC; actives raise or lower the signal
Summary of the method: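 HUVEC plus human PBMC co-culture, chemicals dosed and MIG (CXCL9) quantified by ELISA at 24 h. Bidirectional curve fitting against DMSO as negative control and baseline, so both gain and loss of signal count as activity.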

[3] = BSK_SAg_PBMCCytotoxicity: PBMC Cytotoxicity Assessment in the BioMAP Diversity Plus: SAg Assay (AID 2283093); details: primary human HUVEC with PBMC;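 further: fitted both ways against DMSO so a hit may be loss or gain of signal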;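 on AC50: PBMC superantigen activated with SEB plus TSST-1 one hour after compound addition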
Summary of the method: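 PBMC viability by Alamar Blue reduction, fluorescence read at 546/580 nm after 6 h dye exposure. Cells were dosed 1 h before SEB plus TSST-1 activation (20 ng/mL final each), then held 90 h; endothelial/PBMC human co-culture.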

[4] = read-out: Interleukin-8 (IL8), CXCL8 (gene 3576); assay: BSK_SAg_IL8: BioMAP Diversity Plus: SAg Assay for Interleukin-8 (IL8) Biomarker Activity (AID 2283094); details: primary human HUVEC with PBMC; actives raise or lower the signal
Summary of the method: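 HUVEC/PBMC co-culture, 24 h post-dose; IL-8 by ELISA. Gain or loss of signal fitted bidirectionally vs DMSO baseline.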

[5] = BSK_SAg_Proliferation: Cell Proliferation Assessment in the BioMAP Diversity Plus: SAg Assay (AID 2283095); details: primary human HUVEC with PBMC;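 further: relative cell number as total protein by SRB absorbance in sub-confluent culture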
Summary of the method: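 HUVEC/PBMC co-culture, 96-well. TCA-fixed (10%), 0.1% SRB stain, A560 at 96 h. Protein content used as viability readout; bidirectional fitting vs DMSO control.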

[6] = BSK_SAg_SRB: Viability Assessment in the BioMAP Diversity Plus: SAg Assay (AID 2283096); details: primary human HUVEC with PBMC;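 further: cells read one day after compound addition; hits may be either gain or loss of signal compared with DMSO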
Summary of the method: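 Compounds were added to a human vascular co-culture of umbilical vein endothelium and PBMC. After 24 h, parallel cultures were fixed with 10% TCA, stained with 0.1% sulforhodamine B and read at 560 nm. Gain or loss of signal was fitted relative to DMSO.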

[7] = target: human CYP2D6, CYP2D6 (gene 1565) (UniProt P10635); assay: NVS_ADME_hCYP2D6: NovaScreen (NVS) CYP450-related Enzyme Activity (ADME) Assay for human CYP2D6 (AID 2283107; active means hit-call score of the fitted dose curve at least 0.9, where 1 is the maximum)
Summary of the method: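 Cell-free assay using recombinant human CYP2D6 expressed in insect cells, with a fluorogenic substrate read after 1 h. Primary screen in duplicate at 10 uM; actives followed up in concentration series. Loss of signal fitted relative to acetonitrile.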

[8] = target: human CYP19A1, CYP19A1 (gene 1588) (UniProt P11511); assay: NVS_ADME_hCYP19A1: NovaScreen (NVS) CYP450-related Enzyme Activity (ADME) Assay for human CYP19A1 (AID 2283098; active means hit-call score of the fitted dose curve at least 0.9, where 1 is the maximum;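 on AC50: potency for inhibitors seen as loss of fluorescent enzyme signal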)
Method: NVS_ADME_hCYP19A1 is a biochemical, single-readout assay that uses extracted gene-proteins in a cell-free assay. Measurements were taken 0.5 hour after chemical dosing in a 384-well plate.NVS_ADME_hCYP19A1 is one of one assay component(s) measured or calculated from the NVS_ADME_hCYP19A1 assay. It is designed to make measurements of enzyme activity, a form of enzyme reporter, as detected with fluorescence intensity signals by Fluorescence technology.Data from the assay component NVS_ADME_hCYP19A1 was analyzed into 1 assay endpoint. This assay endpoint, NVS_ADME_hCYP19A1, was analyzed in the positive analysis fitting direction relative to Acetonitrile as the negative control and baseline of activity. Using a type of enzyme reporter, loss-of-signal activity can be used to understand changes in the enzymatic activity as they relate to the gene CYP19A1. Furthermore, this assay endpoint can be referred to as a primary readout, because this assay has produced multiple assay endpoints where this one serves a enzymatic activity function. To generalize the intended target to other relatable targets, this assay endpoint is annotated to the cyp intended target family, where the subfamily is steroidogenesis-related.
Binding assays used specific radioligands (tritiated, iodinated) with non-radioactive competitive displacement ligands in agonist or antagonist protocols (as indicated) and various reference compounds and inhibitors to titrate specific binding to receptors and transporters. Most enzyme assays (CYPs, kinases, phosphatases, proteases, HDACs) used recombinant protein and specific substrates (fluorescence mostly, some colorimetric and radioactive) and inhibitors, followed by a biochemical separation of substrate and product. All assays for the biochemical HTS were initially run in duplicate at a single concentration (10 uM for CYP450 assays and 25 uM for all others). […] Each assay was run with positive and negative controls, and concurrent controls on every plate. […]

[9] = target: human CYP2B6, CYP2B6 (gene 1555) (UniProt P20813); assay: NVS_ADME_hCYP2B6: NovaScreen (NVS) CYP450-related Enzyme Activity (ADME) Assay for human CYP2B6 (AID 2283101; active means hit-call score of the fitted dose curve at least 0.9, where 1 is the maximum)
Summary of the method: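 Recombinant human CYP2B6 with fluorogenic substrate, read by fluorescence intensity 1 h after dosing. Primary screen in duplicate at 10 uM, actives followed in concentration series; signal loss relative to acetonitrile control.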

[10] = target: human CYP1A2, CYP1A2 (gene 1544) (UniProt P05177); assay: NVS_ADME_hCYP1A2: NovaScreen (NVS) CYP450-related Enzyme Activity (ADME) Assay for human CYP1A2 (AID 2283102; active means hit-call score of the fitted dose curve at least 0.9, where 1 is the maximum)
Summary of the method: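 Recombinant human CYP1A2 from insect cells, cell-free, fluorogenic substrate; read 0.5 h after dosing with loss of fluorescence signal indicating inhibition. Primary screen in duplicate at 10 uM, acetonitrile as negative control.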

Measured: AC50

E-selectin (Homo sapiens), sequence (P16581 whole entry, looked up): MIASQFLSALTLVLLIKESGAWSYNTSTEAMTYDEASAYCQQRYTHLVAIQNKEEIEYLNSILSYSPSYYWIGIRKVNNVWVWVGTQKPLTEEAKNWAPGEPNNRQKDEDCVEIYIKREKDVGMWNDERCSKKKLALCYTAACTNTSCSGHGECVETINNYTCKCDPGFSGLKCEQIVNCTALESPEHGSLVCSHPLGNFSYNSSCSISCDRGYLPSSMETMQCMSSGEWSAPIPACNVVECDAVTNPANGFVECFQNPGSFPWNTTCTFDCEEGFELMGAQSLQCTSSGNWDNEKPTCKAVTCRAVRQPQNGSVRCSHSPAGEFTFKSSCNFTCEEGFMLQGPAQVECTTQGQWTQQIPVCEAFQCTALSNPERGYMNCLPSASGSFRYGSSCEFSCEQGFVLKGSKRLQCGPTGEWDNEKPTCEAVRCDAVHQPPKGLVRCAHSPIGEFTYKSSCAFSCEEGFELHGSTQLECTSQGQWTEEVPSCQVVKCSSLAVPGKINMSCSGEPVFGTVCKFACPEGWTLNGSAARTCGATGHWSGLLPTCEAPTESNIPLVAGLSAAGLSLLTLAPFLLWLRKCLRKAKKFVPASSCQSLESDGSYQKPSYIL
human CYP19A1, CYP19A1 (gene 1588), sequence (P11511 whole entry, looked up): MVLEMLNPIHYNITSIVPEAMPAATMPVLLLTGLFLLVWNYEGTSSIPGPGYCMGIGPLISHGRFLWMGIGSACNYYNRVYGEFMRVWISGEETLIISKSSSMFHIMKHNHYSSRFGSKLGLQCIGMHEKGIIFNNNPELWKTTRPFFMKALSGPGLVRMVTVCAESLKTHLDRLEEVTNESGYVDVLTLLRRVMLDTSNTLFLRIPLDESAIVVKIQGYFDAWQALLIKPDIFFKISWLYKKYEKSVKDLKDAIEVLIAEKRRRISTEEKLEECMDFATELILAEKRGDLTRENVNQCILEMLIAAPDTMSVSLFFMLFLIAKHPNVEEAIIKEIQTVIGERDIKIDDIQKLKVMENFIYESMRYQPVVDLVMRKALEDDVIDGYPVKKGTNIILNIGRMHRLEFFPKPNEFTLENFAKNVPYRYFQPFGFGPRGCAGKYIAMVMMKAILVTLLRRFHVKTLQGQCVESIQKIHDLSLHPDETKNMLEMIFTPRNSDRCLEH
human CYP2D6, CYP2D6 (gene 1565), sequence (P10635 whole entry, looked up): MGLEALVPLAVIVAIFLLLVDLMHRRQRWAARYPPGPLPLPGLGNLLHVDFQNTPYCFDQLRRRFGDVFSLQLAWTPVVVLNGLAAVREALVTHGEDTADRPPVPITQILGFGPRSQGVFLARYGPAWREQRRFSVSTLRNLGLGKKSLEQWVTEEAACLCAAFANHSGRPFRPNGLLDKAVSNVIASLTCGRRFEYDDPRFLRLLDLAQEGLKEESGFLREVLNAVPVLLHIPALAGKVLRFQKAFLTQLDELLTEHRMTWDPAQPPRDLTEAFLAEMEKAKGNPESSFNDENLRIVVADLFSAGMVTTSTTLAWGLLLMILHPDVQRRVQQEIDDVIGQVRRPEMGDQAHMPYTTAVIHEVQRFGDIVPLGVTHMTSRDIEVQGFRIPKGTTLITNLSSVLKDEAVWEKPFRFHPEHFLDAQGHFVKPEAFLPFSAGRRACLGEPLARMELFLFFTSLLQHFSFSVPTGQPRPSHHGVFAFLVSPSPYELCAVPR
human CYP2B6, CYP2B6 (gene 1555), sequence (P20813 whole entry, looked up): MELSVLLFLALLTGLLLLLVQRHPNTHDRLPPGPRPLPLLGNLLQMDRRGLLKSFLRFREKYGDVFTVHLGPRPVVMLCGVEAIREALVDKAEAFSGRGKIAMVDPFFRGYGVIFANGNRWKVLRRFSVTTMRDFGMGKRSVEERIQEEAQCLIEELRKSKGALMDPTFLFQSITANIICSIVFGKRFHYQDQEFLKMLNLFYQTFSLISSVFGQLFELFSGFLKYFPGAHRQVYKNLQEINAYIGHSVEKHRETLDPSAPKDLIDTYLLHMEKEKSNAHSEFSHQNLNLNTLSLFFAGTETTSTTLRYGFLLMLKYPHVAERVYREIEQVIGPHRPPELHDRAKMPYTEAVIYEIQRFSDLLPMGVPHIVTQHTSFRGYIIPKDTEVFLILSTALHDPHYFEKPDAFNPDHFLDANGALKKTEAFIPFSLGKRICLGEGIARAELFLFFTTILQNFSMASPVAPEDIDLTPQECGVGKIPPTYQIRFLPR
human CYP1A2, CYP1A2 (gene 1544), sequence (P05177 whole entry, looked up): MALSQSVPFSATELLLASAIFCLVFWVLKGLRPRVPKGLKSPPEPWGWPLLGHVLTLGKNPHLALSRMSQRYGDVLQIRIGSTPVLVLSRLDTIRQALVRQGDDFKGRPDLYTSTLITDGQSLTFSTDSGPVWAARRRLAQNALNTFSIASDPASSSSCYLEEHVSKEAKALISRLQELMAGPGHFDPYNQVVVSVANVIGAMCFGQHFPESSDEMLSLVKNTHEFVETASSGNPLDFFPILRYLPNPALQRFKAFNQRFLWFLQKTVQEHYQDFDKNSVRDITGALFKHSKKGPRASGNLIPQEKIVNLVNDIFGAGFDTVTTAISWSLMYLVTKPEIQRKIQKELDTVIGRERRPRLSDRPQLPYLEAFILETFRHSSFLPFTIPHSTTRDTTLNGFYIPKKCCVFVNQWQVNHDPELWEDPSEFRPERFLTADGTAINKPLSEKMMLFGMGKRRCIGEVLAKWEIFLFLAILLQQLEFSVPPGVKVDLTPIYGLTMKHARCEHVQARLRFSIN

CN(C)C(=S)SC(=S)N(C)C
active: [3] 1.25 µM | [5] 0.0189 µM
inactive: [1] | [2] | [4] | [6]

Oc1c(Cl)cc(Cl)c(Cl)c1Cc1c(O)c(Cl)cc(Cl)c1Cl
active: [1] 3.17 µM | [2] 8.51 µM | [3] 12.9 µM | [4] 4.7 µM | [5] 4.05 µM | [6] 15.6 µM

C=CC(C)(O)CCC=C(C)C (stereo not given)
inactive: [1] | [2] | [3] | [4] | [5] | [6]

CC(=O)C(C)O (stereo not given)
active: [7] 5 µM

CC(=O)Nc1ccc(C(=O)CCl)cc1
active: [1] 5.34 µM | [2] 8.55 µM | [3] 4.16 µM | [4] 4.9 µM | [5] 0.92 µM | [6] 6.11 µM | [7] 3.64 µM

C1=CC2C3C=CC(C3)C2C1 (stereo not given)
inactive: [1] | [2] | [3] | [4] | [5] | [6]

CS(C)=O
inactive: [8]

COc1ccc(CCN2CCC(Nc3nc4ccccc4n3Cc3ccc(F)cc3)CC2)cc1
active: [3] 6.91 µM | [4] 2.39 µM | [5] 6.38 µM | [6] 5 µM
inactive: [1] | [2]

C=C(C)C(=O)OCC(CC)(COC(=O)C(=C)C)COC(=O)C(=C)C
active: [1] 19.7 µM | [5] 8.4 µM
inactive: [2] | [3] | [4] | [6]

CN1C(=O)c2ccccc2C1=O
inactive: [8]

CS(=O)(=O)OCCCCOS(C)(=O)=O
inactive: [1] | [2] | [3] | [4] | [5] | [6] | [9] | [10]

CCCCC(CC)COC(C)=O (stereo not given)
active: [7] 5 µM

O=C1OC[C@H](Cc2cccc(O)c2)[C@H]1Cc1cccc(O)c1
inactive: [1] | [2] | [3] | [4] | [5] | [6]

CN(C)C(=O)Nc1ccc(Oc2ccc(Cl)cc2)cc1
inactive: [1] | [2] | [3] | [4] | [5] | [6]

COc1cc(Cl)c(OC)cc1N
active: [7] 0.992 µM
inactive: [1] | [2] | [3] | [4] | [5] | [6]

C[C@@H]1CCN(C(=O)[C@H](CCCN=C(N)N)NS(=O)(=O)c2cccc3c2NC[C@H](C)C3)[C@@H](C(=O)O)C1
inactive: [1] | [2] | [3] | [4] | [5] | [6]

c1ccc(CCc2ccccc2)cc1
active: [1] 31.7 µM | [2] 34.1 µM | [3] 34.2 µM | [4] 31.6 µM | [6] 35.9 µM

O=C1OC2(c3ccccc31)c1ccc(O)c(Br)c1Oc1c2ccc(O)c1Br
inactive: [2] | [3] | [4] | [6]
active: [1] 26 µM | [5] 8.3 µM

CCCCCCC(=O)c1ccccc1
active: [8] 5.7 µM

CCN(CC)C(=O)N(CC)CC
inactive: [1] | [2] | [3] | [4] | [5] | [6]

c1ccc2cc(Nc3ccc(Nc4ccc5ccccc5c4)cc3)ccc2c1
inactive: [1] | [2] | [3] | [4] | [5] | [6]

CC(CN=Cc1ccccc1O)N=Cc1ccccc1O (stereo not given)
inactive: [1] | [2] | [3] | [4] | [5] | [6]

c1ccc(Oc2ccccc2)cc1
inactive: [1] | [2] | [3] | [4] | [5] | [6]

CCC(C)c1cc([N+](=O)[O-])cc([N+](=O)[O-])c1OC(=O)OC(C)C (stereo not given)
active: [1] 12.2 µM | [2] 9.7 µM | [3] 28.3 µM | [5] 9.53 µM | [6] 20 µM
inactive: [4]

C=C(C)C(=O)OCCOCCOCCOC(=O)C(=C)C
inactive: [1] | [2] | [3] | [4] | [5] | [6]

CC(C)(C)CC(C)(C)c1ccc(OCCOCC[N+](C)(C)Cc2ccccc2)cc1
active: [1] 3.59 µM | [2] 6.44 µM | [3] 3.23 µM | [4] 2.46 µM | [5] 0.773 µM | [6] 8.46 µM

CC(C)(N=C=O)c1cccc(C(C)(C)N=C=O)c1
inactive: [1] | [2] | [4] | [5] | [6]

IC(I)I
inactive: [1] | [2] | [3] | [4] | [5] | [6]
